The results in this text go back to PubChem BioAssay (NCATS).

The nature of test [1]: Quantitative High-Throughput drug screen in 47 multiple myeloma cell lines against the NCATS MIPE library collection: JJN3_DSMZ cell viability assay (AID 1918966; also: nearly all actives have a fitted effect of over 50% in size). The procedure, abridged:
(§1)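 CellTiter-Glo ATP luminescence gave viability after 48 h compound treatment at 37C of 500 multiple myeloma cells per well. Normalisation used DMSO-only wells as 100% and media-only wells as 0% viability; primary qHTS of approved and investigational drugs.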

A short description of test [2]: Quantitative High-Throughput drug screen in 47 multiple myeloma cell lines against the NCATS MIPE library collection: H1112_PLB cell viability assay (AID 1918967; also: nearly all actives have a fitted effect of over 30% in size). The procedure, abridged: as §1
Test [3] in a line: Quantitative High-Throughput drug screen in 47 multiple myeloma cell lines against the NCATS MIPE library collection: Karpas25_ECACC cell viability assay (AID 1918968; also: nearly all actives have a fitted effect of over 35% in size). In outline: as §1
Test [4] is described as follows: Quantitative High-Throughput drug screen in 47 multiple myeloma cell lines against the NCATS MIPE library collection: KMS27_JCRB cell viability assay (AID 1918970). Also: nearly all actives have a fitted effect of over 30% in size. The following applies: KMS27 myeloma cells, CellTiter-Glo ATP viability, 48 h; viability (% of DMSO): at 45.8 µM (top of the series). The procedure, abridged:
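Viability inhibition screen, 48 h compound exposure, luminescent ATP read-out.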
In general terms: In ATP-based viability assays light output follows the ATP content of the culture.

Test [5] in a line: Quantitative High-Throughput drug screen in 47 multiple myeloma cell lines against the NCATS MIPE library collection: INA6_PLB cell viability assay (AID 1918965; also: nearly all actives have a fitted effect of over 55% in size). In outline:
(§2)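 Relative luminescence from CellTiter-Glo served as the viability signal, referenced to DMSO-treated (100%) and cell-free medium (0%) controls. Treatment lasted 48 hours at 37C with 500 cells per well.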

Test [6] in a line: Quantitative High-Throughput drug screen in 47 multiple myeloma cell lines against the NCATS MIPE library collection: KMS12BM_JCRB cell viability assay (AID 1918971). Also: nearly all actives have a fitted effect of over 35% in size. The procedure, abridged:
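Steps: seed 500 cells per well; pin-transfer MIPE 4.0 library; incubate 48 h at 37C, 5% CO2, humidified; add CellTiter-Glo, 5 min room temperature; read luminescence.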

Test [7] can be described thus: Quantitative High-Throughput drug screen in 47 multiple myeloma cell lines against the NCATS MIPE library collection: KMS12PE_JCRB cell viability assay (AID 1918972). Also: nearly all actives have a fitted effect of over 30% in size. In outline: as §2

Records with an inconclusive call do not appear. The source made the active and inactive calls. Calls follow the shape of the dose curve; as a rule, active = well fitted cell-killing curve with a large enough effect; inconclusive = small, poorly fitted or top-dose-only effect, or effect the other way; inactive = no such curve, though single readings can be large or run the other way.
Potency is read from the fitted curve at half-maximal effect.

As for `CNC(=O)[C@H](Cc1ccccc1)NC(=O)[C@H](CC(C)C)[C@H](CSc1cccs1)C(=O)NO`, the figures for the Potency in test [1], in test [2] and in test [3] were 18.7 µM (active), 20.9 µM (active) and 16.6 µM (active), respectively. The Potency entry in test [4] was “inactive”.
On to `CCC(=O)N1CCN(c2ccc(-n3c(=O)ccc4cnc5ccc(-c6cnc7ccccc7c6)cc5c43)cc2C(F)(F)F)CC1`, for which the Potency in test [5] was 0.0148 µM (active); in test [3], 0.0332 µM (active); in test [6], 0.0047 µM (active).
Regarding `Cc1ccc2c(=O)c3cccc(CC(=O)O)c3oc2c1C`, the Potency is 23.5 µM (active) in test [5] and 26.4 µM (active) in test [2]. The Potency result in test [7] is “inactive”.
As for `CNC(=O)c1c(-c2ccc(F)cc2)oc2cc(N(CCO)S(C)(=O)=O)c(C3CC3)cc12`, the Potency in test [3] is 20.9 µM (active).
As to `Cc1nc2c([nH]1)CCN(C(=O)c1ccc(NC(=O)c3ccccc3-c3ccccc3)cc1)c1ccccc1-2`, the Potency result in test [1], in test [2] and in test [4] was “inactive” throughout.
With `O=C(O)CCC=CCC[C@@H]1[C@H](N2CCCCC2)[C@@H](O)C[C@@H]1OCc1ccc(-c2ccccc2)cc1`, the Potency entry in test [1], in test [2], in test [4], in test [6] and in test [7] was “inactive” in each case.
With `O=c1cc(-c2ccc(O)c(O)c2)oc2cc(O)cc(O)c12`, the values for the Potency in test [5] and in test [4] were 26.4 µM (active) and 6.62 µM (active), respectively. Moreover, the Potency entry in test [6] and in test [7] was “inactive” each time.
Consider `C[C@@H](O[C@H]1OCCN(Cc2n[nH]c(=O)[nH]2)[C@@H]1c1ccc(F)cc1)c1cc(C(F)(F)F)cc(C(F)(F)F)c1`, for which the Potency was 20.9 µM (active) in test [5] and 18.7 µM (active) in test [6]. Moreover, the Potency result in test [4] was “inactive”.
As for `C=CC(=O)Nc1cccc(Sc2nc(Nc3ccc(N4CCN(C)CC4)cc3)ncc2Cl)c1`, in test [1], the Potency was 37.2 µM (active).
On to `CC1=C[C@@H]2[C@@H]([C@@H](O)C[C@@]3(C)[C@H]2C[C@@H](C)[C@]3(O)C(=O)CO)[C@@]2(C)Cc3cnn(-c4ccccc4)c3C=C12`, for which the Potency in test [1] was 23.5 µM (active); in test [3], 0.0083 µM (active); in test [6], 18.7 µM (active). The Potency entry in test [4] was “inactive”.
Take `O=C(c1ccc(C(=O)N2CCC(N3CCCC3)CC2)c(Nc2ccccc2)c1)N1CCC(N2CCCC2)CC1`: the Potency entry in test [2], in test [3], in test [4] and in test [7] was “inactive” each time.
`CC[C@]1(O)C[C@H]2CN(CCC3=c4ccccc4=N[C]3[C@@](C(=O)OC)(c3cc4c(cc3OC)N(C)[C@H]3[C@@](O)(C(N)=O)[C@H](O)[C@]5(CC)C=CCN6CC[C@]43[C@@H]65)C2)C1`: the Potency in test [1] is 0.372 µM (active); in test [2] it was 0.0332 µM (active); in test [4], 0.296 µM (active); in test [6], 0.0047 µM (active); in test [7] it was 0.132 µM (active).
As to `N#CC1(c2cccc(C(=O)Nc3cc(Oc4ccc5nc(NC(=O)C6CC6)sc5n4)ccc3F)c2Cl)CC1`, the Potency in test [5] was 5.9 µM (active); in test [2], 13.2 µM (active); in test [6] it was 13.2 µM (active); in test [7], 2.09 µM (active).
`O=C1Nc2ccc(I)cc2C1=Cc1cc(Br)c(O)c(Br)c1`: the Potency in test [5] was 2.96 µM (active); in test [3], 14.8 µM (active); in test [4] it was 10.5 µM (active); in test [6], 16.6 µM (active).
As for `Nc1ccc(-c2ccc3ncc4ccc(=O)n(-c5cccc(C(F)(F)F)c5)c4c3c2)cn1`, the Potency in test [1] is 0.0235 µM (active); in test [2] it was 0.0469 µM (active); in test [6] it was 0.0105 µM (active).
For `CCCCC[C@H](O)C=C[C@H]1[C@H](O)CC(=O)[C@H]1CCCCCCC(=O)O`, the Potency in test [1] is 7.43 µM (active); in test [3] it was 23.5 µM (active). Besides, the Potency entry in test [2], in test [4] and in test [7] was “inactive” each time.
As to `N#Cc1ccc(Oc2ccc3c(c2)COB3O)cc1`, the figures for the Potency in test [5] and in test [4] were 20.9 µM (active) and 23.5 µM (active), respectively.
On to `O=C(O)Cc1cccc(OCCCN(Cc2cccc(C(F)(F)F)c2Cl)CC(c2ccccc2)c2ccccc2)c1`, for which the results for the Potency in test [1] and in test [6] were 5.26 µM (active) and 3.32 µM (active), respectively. Further, the Potency result in test [7] is “inactive”.
Turning to `Fc1ccc(C(c2ccc(F)cc2)N2CCN(CC=Cc3ccccc3)CC2)cc1`, the Potency entry in test [2], in test [3], in test [6] and in test [7] was “inactive” in each case.
Take `CCNC(=O)c1noc(-c2cc(C(C)C)c(O)cc2O)c1-c1ccc(CN2CCOCC2)cc1`: the Potency in test [5] was 0.0833 µM (active); in test [3], 0.0332 µM (active). In addition, the Potency entry in test [4] was “inactive”.
As for `CC(C)(OCc1nn(Cc2ccccc2)c2ccccc12)C(=O)O`, the Potency entry in test [5], in test [4] and in test [7] was “inactive” in each case. In addition, in test [6], the Potency was 0.418 µM (active).
Turning to `OC1CCC(Nc2ncc3nc(Nc4c(F)cc(F)cc4F)n([C@@H]4CCOC4)c3n2)CC1` (some centres undefined), the Potency in test [5] was 14.8 µM (active); in test [6], 23.5 µM (active); in test [7], 18.7 µM (active).
With `CC(C)CN(C[C@H](O)[C@H](Cc1ccccc1)NC(=O)O[C@H]1CCOC1)S(=O)(=O)c1ccc(N)cc1`, the Potency in test [1] is 1.87 µM (active); in test [2], 18.7 µM (active). Moreover, the Potency entry in test [4] and in test [7] was “inactive” throughout.
In the case of `NCc1c[nH]c(=S)n1[C@H]1CCc2c(F)cc(F)cc2C1`, the Potency in test [3] is 23.5 µM (active); in test [4], 11.8 µM (active); in test [6], 13.2 µM (active); in test [7], 14.8 µM (active).
Take `c1ccc(CNc2nc(N3CCOc4ccccc43)nc3c2CCCC3)cc1`: the Potency result in test [1] and in test [2] was “inactive” in each case.
On to `CN(C)c1ccccc1CN1CCCN(Cc2ccccc2N(C)C)C1c1ccncc1`, for which the Potency in test [5] is 23.5 µM (active); in test [3], 16.6 µM (active); in test [6] it was 16.6 µM (active).
Turning to `CO[C@H]1C=CO[C@@]2(C)Oc3c(C)c(O)c4c(O)c(c(C=NN5CCN(C)CC5)c(O)c4c3C2=O)NC(=O)C(C)=CC=C[C@H](C)[C@H](O)[C@@H](C)[C@@H](O)[C@@H](C)[C@H](OC(C)=O)[C@H]1C`, the Potency in test [1] was 1.19 µM (active). In addition, the Potency entry in test [2] and in test [4] was “inactive” each time.
Regarding `CN1CCC[C@H]1CCO[C@](C)(c1ccccc1)c1ccc(Cl)cc1`, the Potency in test [5] is 18.7 µM (active); in test [3], 13.2 µM (active).
On to `CC(C)(CO)[C@@H](O)C(=O)NCCC(=O)O`, for which the Potency entry in test [1], in test [2], in test [3], in test [4], in test [6] and in test [7] was “inactive” throughout.
